Source: PubChem BioAssay (NCATS)
Unmarked numbers belong to inactive results. Inconclusive results are not listed. Entries that show only a call come without a potency. The source made the active and inactive calls. Unless noted, the call rests on the fitted dose curve; in most records, active means well fitted curve in the direction sought with a large enough effect; inconclusive means small, poorly fitted or top-dose-only effect, or another doubt; inactive means no such curve, though single readings can be large; an effect the other way counts as inactive or inconclusive.

Columns and labels:
[1] = target: Cytochrome P450 1A2 (Homo sapiens) (UniProt P05177); experiment: p450-cyp1a2 (AID 410; calls by dose curve; further: potency means the concentration at half of the fitted maximal effect)
Summary of the method: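 O-Demethylation of luciferin 6' methyl ether by human CYP1A2 is monitored as luciferase luminescence. Substrate sits at Km (100uM); enzyme is 20nM. Values are scaled to 57 uM furafylline as maximal inhibition.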

[2] = target: Glucocorticoid receptor (Homo sapiens) (UniProt P04150); experiment: GR-GFP Redistribution (AID 450;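 active means compounds whose dose series gives a full or clear partial fitted curve of increased nuclear translocation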; further: potency means the concentration at half of the fitted maximal effect)
[3] = target: Glucocorticoid receptor (Homo sapiens) (UniProt P04150); experiment: GR-EFC Redistribution (AID 451; calls by dose curve; further: potency means the concentration at half of the fitted maximal effect); settings: CHO-K1 GR-EFC translocation, beta-gal luminescence, 2 h
Summary of the method: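 CHO-K1 cells stably expressing nuclear-localized β-gal enzyme acceptor and GR fused C-terminally to the enzyme donor fragment; ligand-driven nuclear translocation restores β-gal by complementation. Compounds titrated up to 46 uM final, 2 h at 37 °C; luminescence read.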

[4] = target: Mitogen-activated protein kinase 10 (Mus musculus) (UniProt Q61831); experiment: JNK3 AlphaScreen Assay (AID 530; active means well fitted curve in either direction with a large enough effect, not every such curve was filed as active;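 further: kinase came from lysate of stimulated human HepG2 cells; signal reports phosphorylation of biotinylated GST-cJun 1-79 at Ser73 with 10 µM ATP; series mostly up to about 57 µM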)
Summary of the method: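 Phosphorylation of biotinylated GST-cJun(1-79) at Ser73 is measured by AlphaScreen proximity luminescence. Enzyme is JNK3 in HepG2 lysates activated with interleukin-1beta and tumor necrosis factor alpha; ATP is 10 uM final.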

[5] = target: Cytochrome P450 2C9 (Homo sapiens) (UniProt P11712); experiment: qHTS Assay for Inhibitors and Substrates of Cytochrome P450 2C9 (AID 883); further: nearly all actives have a fitted effect of over 60% in size; further: potency means the concentration at half of the fitted maximal effect
Summary of the method: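 Human CYP2C9 (10nM) hydroxylated Luciferin-H (100uM, at its KM) to luciferin in 25mM KPO4. Compound was preincubated 10 min at 37C, then NADPH regeneration started a 60 min reaction at 37C. Luminescence was read after detection reagent, normalized to 57uM sulphaphenazole.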

[6] = target: Cytochrome P450 2C19 (Homo sapiens) (UniProt P33261); experiment: qHTS Assay for Inhibitors and Substrates of Cytochrome P450 2C19 (AID 899); further: nearly all actives have a fitted effect of over 60% in size; further: potency means the concentration at half of the fitted maximal effect
Summary of the method: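 Human CYP2C19 (5nM) with Luciferin-H EGE at 10uM (its KM) in 50mM KPO4 was preincubated with compound for 10 min at 37C. NADPH regeneration started a 60 min 37C reaction. Luciferin was read by luminescence, normalized to 57uM ketoconazole.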

[7] = target: 3',5'-cyclic-AMP phosphodiesterase 4B (Homo sapiens) (UniProt Q07343); experiment: qHTS Assay for Inhibitors of PDE-IV (AID 607; active means well fitted activation curve with a large enough effect in the main read-out, with a control signal flat, not every such curve was filed as active)
Summary of the method: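 Live HEK293 cells with a modified cyclic nucleotide-gated (CNG) channel report intracellular cAMP via membrane-potential dye fluorescence (ex 535/em 590 nm). Endogenous PDE-IV was targeted. Compounds were tested at up to 22.9 uM final; RO 20-1724 100 uM served as control.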

[8] = target: Cytochrome P450 2D6 (Homo sapiens) (UniProt P10635); experiment: qHTS Assay for Inhibitors and Substrates of Cytochrome P450 2D6 (AID 891);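 further: luciferin methyl ether substrate demethylated by CYP2D6 with NADPH regeneration; nearly all actives have a fitted effect of over 60% in size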
Summary of the method: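 Luminescent read-out of luciferin formed by 5 nM human CYP2D6 demethylating 30 uM Luciferin-ME EGE (Km level) over 60 min at room temperature after NADPH regeneration addition. Data normalized to full inhibition by 1.43 uM quinidine.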

[9] = target: Cytochrome P450 3A4 (Homo sapiens) (UniProt P08684); experiment: qHTS Assay for Inhibitors and Substrates of Cytochrome P450 3A4 (AID 884); further: potency means the concentration at half of the fitted maximal effect; nearly all actives have a fitted effect of over 50% in size
Summary of the method: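 Luminescent readout of luciferin produced by CYP3A4 (20 nM) dealkylation of Luciferin-PPXE, 25 uM (its KM). NADPH-driven reaction ran 60 min at RT after 10 min compound preincubation; data scaled to 57 uM ketoconazole as 100% inhibition.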

[10] = target: Cytochrome P450 3A4 (Homo sapiens) (UniProt P08684); experiment: qHTS Assay for Activators of Cytochrome P450 3A4 (AID 885); further: nearly all actives have a fitted effect of over 65% in size
Summary of the method: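 Using 20nM recombinant human CYP3A4 in potassium phosphate (200mM), substrate Luciferin-PPXE at 25uM, luminescent luciferin detection followed a 60-min RT NADPH reaction; data scaled to 57 uM ketoconazole.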

[11] = target: DNA dC->dU-editing enzyme APOBEC-3G (Homo sapiens) (UniProt Q9HC16); experiment: qHTS for inhibitors of Vif-A3G interactions: Validation (AID 588379)
Summary of the method: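 Yellow fluorescence (Ex 488, Em 500-530) of Vif-coexpressing HeLa A3G-eYFP cells, scanned by Acumen cytometer, reports blocked A3G degradation. Cells plated at 700/well overnight at 37 deg C before compound addition, then a further overnight compound incubation at 37 deg C.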

Sequence of 3',5'-cyclic-AMP phosphodiesterase 4B (Homo sapiens) (Q07343 whole entry, looked up): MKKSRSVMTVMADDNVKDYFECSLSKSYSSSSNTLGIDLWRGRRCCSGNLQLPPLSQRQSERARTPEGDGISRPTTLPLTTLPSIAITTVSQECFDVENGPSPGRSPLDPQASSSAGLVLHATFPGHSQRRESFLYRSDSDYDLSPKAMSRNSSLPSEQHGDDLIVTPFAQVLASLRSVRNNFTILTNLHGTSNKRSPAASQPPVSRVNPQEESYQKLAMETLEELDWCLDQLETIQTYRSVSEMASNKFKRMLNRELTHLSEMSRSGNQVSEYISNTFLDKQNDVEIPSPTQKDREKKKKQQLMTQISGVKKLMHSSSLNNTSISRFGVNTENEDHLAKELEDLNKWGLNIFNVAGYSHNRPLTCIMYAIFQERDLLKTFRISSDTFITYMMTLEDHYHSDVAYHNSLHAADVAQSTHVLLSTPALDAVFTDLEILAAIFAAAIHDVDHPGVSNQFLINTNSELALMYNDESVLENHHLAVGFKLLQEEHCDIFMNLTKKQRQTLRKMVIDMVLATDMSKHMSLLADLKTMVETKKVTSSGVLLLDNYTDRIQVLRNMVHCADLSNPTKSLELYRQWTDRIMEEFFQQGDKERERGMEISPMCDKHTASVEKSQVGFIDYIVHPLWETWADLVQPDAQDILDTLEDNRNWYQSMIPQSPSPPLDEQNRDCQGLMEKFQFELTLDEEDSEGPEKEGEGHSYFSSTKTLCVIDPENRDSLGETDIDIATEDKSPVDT
Sequence of Cytochrome P450 1A2 (Homo sapiens) (P05177 whole entry, looked up): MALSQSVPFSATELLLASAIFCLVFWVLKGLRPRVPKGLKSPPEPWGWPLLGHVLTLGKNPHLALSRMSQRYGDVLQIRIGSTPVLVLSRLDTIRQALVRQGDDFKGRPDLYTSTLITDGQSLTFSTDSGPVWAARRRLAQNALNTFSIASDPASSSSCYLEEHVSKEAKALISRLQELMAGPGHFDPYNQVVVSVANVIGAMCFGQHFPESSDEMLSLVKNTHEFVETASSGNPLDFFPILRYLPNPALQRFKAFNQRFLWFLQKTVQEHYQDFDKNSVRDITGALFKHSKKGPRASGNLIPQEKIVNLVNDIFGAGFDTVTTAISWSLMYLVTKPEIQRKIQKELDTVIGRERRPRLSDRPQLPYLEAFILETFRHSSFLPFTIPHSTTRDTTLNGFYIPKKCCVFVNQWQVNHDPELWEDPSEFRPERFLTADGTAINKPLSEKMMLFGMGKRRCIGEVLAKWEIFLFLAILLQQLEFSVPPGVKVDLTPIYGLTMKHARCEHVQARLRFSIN
Sequence of Cytochrome P450 2C9 (Homo sapiens) (P11712 whole entry, looked up): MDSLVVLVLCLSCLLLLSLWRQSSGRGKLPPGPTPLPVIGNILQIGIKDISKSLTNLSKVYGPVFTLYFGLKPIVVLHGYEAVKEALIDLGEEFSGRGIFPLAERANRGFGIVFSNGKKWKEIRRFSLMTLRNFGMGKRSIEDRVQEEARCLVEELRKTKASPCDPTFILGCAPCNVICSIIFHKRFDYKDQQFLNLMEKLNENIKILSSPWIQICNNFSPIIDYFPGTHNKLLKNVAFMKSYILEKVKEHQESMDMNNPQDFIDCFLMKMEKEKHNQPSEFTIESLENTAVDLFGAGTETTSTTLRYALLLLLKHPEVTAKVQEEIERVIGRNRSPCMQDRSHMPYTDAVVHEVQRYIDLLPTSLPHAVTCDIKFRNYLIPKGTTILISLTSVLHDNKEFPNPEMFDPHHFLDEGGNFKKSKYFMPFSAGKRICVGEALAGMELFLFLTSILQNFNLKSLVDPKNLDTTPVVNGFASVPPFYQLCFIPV
Sequence of Glucocorticoid receptor (Homo sapiens) (P04150 whole entry, looked up, the tested form may be a part): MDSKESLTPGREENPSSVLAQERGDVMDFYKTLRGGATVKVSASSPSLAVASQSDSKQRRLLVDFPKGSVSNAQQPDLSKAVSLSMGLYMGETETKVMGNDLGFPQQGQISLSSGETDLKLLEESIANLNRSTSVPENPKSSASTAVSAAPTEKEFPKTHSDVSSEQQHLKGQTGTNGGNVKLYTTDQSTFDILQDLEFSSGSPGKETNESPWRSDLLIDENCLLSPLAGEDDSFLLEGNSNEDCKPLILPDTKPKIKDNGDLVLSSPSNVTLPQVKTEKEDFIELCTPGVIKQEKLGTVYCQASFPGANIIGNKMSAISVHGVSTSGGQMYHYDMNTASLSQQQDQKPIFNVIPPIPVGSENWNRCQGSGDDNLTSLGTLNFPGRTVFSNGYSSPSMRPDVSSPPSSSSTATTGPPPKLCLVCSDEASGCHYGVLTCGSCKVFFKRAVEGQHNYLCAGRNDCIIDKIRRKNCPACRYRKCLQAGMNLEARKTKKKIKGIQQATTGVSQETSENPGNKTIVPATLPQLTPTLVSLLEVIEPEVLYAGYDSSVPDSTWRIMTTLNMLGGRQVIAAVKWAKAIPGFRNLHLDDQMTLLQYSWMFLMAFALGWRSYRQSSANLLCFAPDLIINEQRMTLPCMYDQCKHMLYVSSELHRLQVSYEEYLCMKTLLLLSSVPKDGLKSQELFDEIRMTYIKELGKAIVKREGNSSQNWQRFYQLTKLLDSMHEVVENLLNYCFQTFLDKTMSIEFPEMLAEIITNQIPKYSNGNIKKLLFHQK
Sequence of Cytochrome P450 2D6 (Homo sapiens) (P10635 whole entry, looked up): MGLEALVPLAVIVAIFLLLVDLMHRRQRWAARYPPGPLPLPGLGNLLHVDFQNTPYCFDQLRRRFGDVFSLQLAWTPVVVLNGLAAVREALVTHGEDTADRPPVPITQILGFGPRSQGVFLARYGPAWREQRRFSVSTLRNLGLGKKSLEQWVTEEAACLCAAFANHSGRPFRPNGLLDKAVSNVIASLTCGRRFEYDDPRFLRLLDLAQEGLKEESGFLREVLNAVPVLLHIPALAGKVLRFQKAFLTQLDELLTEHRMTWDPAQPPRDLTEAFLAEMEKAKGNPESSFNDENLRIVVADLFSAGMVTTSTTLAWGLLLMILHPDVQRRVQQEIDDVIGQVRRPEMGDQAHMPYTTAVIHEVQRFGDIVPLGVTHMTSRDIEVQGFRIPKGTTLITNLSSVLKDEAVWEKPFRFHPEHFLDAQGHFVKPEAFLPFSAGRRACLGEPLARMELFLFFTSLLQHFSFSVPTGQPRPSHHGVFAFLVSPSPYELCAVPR
Sequence of Cytochrome P450 2C19 (Homo sapiens) (P33261 whole entry, looked up): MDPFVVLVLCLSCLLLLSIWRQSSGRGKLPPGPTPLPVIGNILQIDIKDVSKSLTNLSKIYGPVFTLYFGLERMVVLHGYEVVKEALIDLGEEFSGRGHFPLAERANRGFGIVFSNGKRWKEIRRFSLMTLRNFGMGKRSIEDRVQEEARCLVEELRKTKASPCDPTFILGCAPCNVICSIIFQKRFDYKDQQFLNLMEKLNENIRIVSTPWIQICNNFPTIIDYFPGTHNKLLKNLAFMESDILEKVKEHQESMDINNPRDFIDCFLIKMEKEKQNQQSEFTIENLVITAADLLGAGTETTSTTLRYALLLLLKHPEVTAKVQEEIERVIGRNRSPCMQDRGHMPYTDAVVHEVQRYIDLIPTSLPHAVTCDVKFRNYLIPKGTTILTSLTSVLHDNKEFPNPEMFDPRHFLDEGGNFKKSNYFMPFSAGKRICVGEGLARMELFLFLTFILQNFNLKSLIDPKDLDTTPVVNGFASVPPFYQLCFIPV
Sequence of Cytochrome P450 3A4 (Homo sapiens) (P08684 whole entry, looked up): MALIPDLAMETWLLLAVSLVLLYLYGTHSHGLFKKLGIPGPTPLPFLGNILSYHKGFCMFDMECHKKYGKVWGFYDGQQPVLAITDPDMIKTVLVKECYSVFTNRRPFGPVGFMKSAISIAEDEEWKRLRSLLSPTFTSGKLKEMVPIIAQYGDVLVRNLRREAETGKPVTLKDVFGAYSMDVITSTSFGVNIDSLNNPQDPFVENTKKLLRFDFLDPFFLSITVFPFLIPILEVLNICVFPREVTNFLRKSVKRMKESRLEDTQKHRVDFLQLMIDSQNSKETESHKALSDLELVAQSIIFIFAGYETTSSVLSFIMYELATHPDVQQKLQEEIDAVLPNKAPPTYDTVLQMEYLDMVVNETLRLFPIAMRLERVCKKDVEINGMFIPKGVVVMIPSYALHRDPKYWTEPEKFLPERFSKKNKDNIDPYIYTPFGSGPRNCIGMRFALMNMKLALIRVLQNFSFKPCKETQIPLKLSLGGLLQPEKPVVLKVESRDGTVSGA
Sequence of DNA dC->dU-editing enzyme APOBEC-3G (Homo sapiens) (Q9HC16 whole entry, looked up): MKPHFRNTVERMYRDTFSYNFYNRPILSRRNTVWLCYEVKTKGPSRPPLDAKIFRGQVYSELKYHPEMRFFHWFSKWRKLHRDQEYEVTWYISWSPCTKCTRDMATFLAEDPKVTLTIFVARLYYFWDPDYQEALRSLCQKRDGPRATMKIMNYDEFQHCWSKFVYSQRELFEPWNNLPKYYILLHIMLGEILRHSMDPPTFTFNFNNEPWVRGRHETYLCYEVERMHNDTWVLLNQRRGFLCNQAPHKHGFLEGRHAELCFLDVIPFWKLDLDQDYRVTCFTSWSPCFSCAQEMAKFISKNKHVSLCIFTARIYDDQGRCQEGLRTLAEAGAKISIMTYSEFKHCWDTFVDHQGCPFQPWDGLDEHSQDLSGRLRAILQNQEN

SMILES	Potency [1]	Potency [2] [µM]	Potency [3] [µM]	Potency [4]	Potency [5]	Potency [6]	Potency [7]	Potency [8]	Potency [9]	Potency [10]	outcome [11]
COc1ccc2c(c1)[C@]1(C)CCC[C@](C)(CO)[C@@H]1CC2	15.8 µM (active)	> 46	> 46	inactive	7.94 µM (active)	3.16 µM (active)					
CC(C)[C@@H](CC(=O)N[C@@H]1CCCC[C@H]1C(=O)N[C@H](CC(=O)N[C@@H](CCC(=O)O)CC(=O)O)Cc1ccccc1)NC(=O)C[C@H](CO)NC(=O)[C@@H]1CCCC[C@H]1N	inactive		> 46	inactive			inactive	inactive			
CC(C)C[C@@H](CC(=O)N[C@@H](CCC(=O)O)CC(=O)O)NC(=O)[C@@H]1CNCC[C@H]1NC(=O)C[C@H](CCCN)NC(=O)C[C@H](CO)NC(=O)[C@@H]1CCCC[C@H]1N	inactive		> 46	inactive	inactive	inactive	inactive	inactive			
CC(C)C[C@@H](CC(=O)N[C@@H](CCC(=O)O)CC(=O)O)NC(=O)[C@@H]1CCCC[C@H]1NC(=O)C[C@H](CCCN)NC(=O)C[C@H](Cc1ccccc1)NC(=O)[C@@H]1CCCC[C@H]1N	inactive		> 46	inactive	inactive	inactive	inactive	inactive			
CC(C)C[C@@H](CC(=O)N[C@H](CC(=O)N[C@@H]1CCNC[C@H]1C(=O)N[C@H](CC(=O)N[C@@H](CCC(=O)O)CC(=O)O)Cc1ccccc1)C(C)C)NC(=O)[C@@H]1CCCC[C@H]1N	inactive		> 46	inactive			inactive	inactive			
CC(C)C[C@@H](CC(=O)N[C@H](CC(=O)N[C@@H]1CCNC[C@H]1C(=O)N[C@H](CC(=O)N[C@@H](CCC(=O)O)CC(=O)O)Cc1ccccc1)C(C)C)NC(=O)[C@@H]1CNCC[C@H]1N	31.6 µM (active)		> 46	inactive	inactive	inactive	inactive	inactive			
CC(C)C[C@@H](CC(=O)N[C@@H](CCC(=O)O)CC(=O)O)NC(=O)[C@@H]1CNCC[C@H]1NC(=O)C[C@@H](NC(=O)C[C@H](CO)NC(=O)[C@@H]1CCCC[C@H]1N)C(C)C	inactive		> 46	inactive	inactive	inactive	inactive	inactive			
O=c1ccn([C@H]2O[C@H](CO)[C@@H](O)[C@@H]2O)c(=O)[nH]1	inactive	> 46		inactive	inactive	inactive	inactive	inactive			
CC(C)C[C@@H](CC(=O)N[C@@H](CCC(=O)O)CC(=O)O)NC(=O)[C@@H]1CCCC[C@H]1NC(=O)C[C@@H](NC(=O)C[C@H](Cc1c[nH]c2ccccc12)NC(=O)[C@@H]1CNCC[C@H]1N)C(C)C	inactive		> 46	inactive	inactive	inactive	inactive				
CC(C)C[C@@H](CC(=O)N[C@@H](CCC(=O)O)CC(=O)O)NC(=O)[C@@H]1CNCC[C@H]1NC(=O)C[C@H](CCCN)NC(=O)C[C@H](CO)NC(=O)[C@@H]1CNCC[C@H]1N	inactive		> 46	inactive			inactive	inactive			
NCCC[C@@H](CC(=O)N[C@@H]1CCNC[C@H]1C(=O)N[C@H](CC(=O)N[C@@H](CCC(=O)O)CC(=O)O)Cc1ccccc1)NC(=O)C[C@H](Cc1c[nH]c2ccccc12)NC(=O)[C@@H]1CNCC[C@H]1N	inactive		> 46	inactive	inactive	inactive	inactive	inactive			
CC(C)C[C@@H](CC(=O)N[C@@H](CCC(=O)O)CC(=O)O)NC(=O)[C@@H]1CNCC[C@H]1NC(=O)C[C@H](CCCN)NC(=O)C[C@H](Cc1ccccc1)NC(=O)[C@@H]1CCCC[C@H]1N	25.1 µM (active)		> 46	inactive	inactive	inactive	inactive				
CC(C)C[C@@H](CC(=O)N[C@@H](CCC(=O)O)CC(=O)O)NC(=O)[C@@H]1CCCC[C@H]1NC(=O)C[C@H](CCCN)NC(=O)C[C@H](Cc1ccccc1)NC(=O)[C@@H]1CNCC[C@H]1N	inactive		> 46	inactive	inactive	inactive	inactive	inactive			
COc1cccc(-c2oc3ccccc3c(=O)c2O)c1	0.2 µM (active)	> 46			12.6 µM (active)	6.31 µM (active)	inactive		12.6 µM (active)	inactive	inactive
CC(C)[C@@H](CC(=O)N[C@@H]1CCNC[C@H]1C(=O)N[C@H](CC(=O)N[C@@H](CCC(=O)O)CC(=O)O)Cc1ccccc1)NC(=O)C[C@H](Cc1c[nH]c2ccccc12)NC(=O)[C@@H]1CNCC[C@H]1N	inactive		> 46	inactive	inactive	inactive	inactive	inactive			
CC(C)[C@@H](CC(=O)N[C@@H]1CCCC[C@H]1C(=O)N[C@H](CC(=O)N[C@@H](CCC(=O)O)CC(=O)O)Cc1c[nH]c2ccccc12)NC(=O)C[C@H](Cc1c[nH]c2ccccc12)NC(=O)[C@@H]1CCCC[C@H]1N	inactive		> 46	inactive	inactive	inactive	inactive	inactive			
CC(C)[C@@H](CC(=O)N[C@@H]1CCCC[C@H]1C(=O)N[C@H](CC(=O)N[C@@H](CCC(=O)O)CC(=O)O)Cc1c[nH]c2ccccc12)NC(=O)C[C@H](Cc1ccccc1)NC(=O)[C@@H]1CNCC[C@H]1N	inactive		> 46	inactive	inactive	inactive	inactive	inactive			
CC(C)C[C@@H](CC(=O)N[C@@H](CCCN)CC(=O)N[C@@H]1CCCC[C@H]1C(=O)N[C@H](CC(=O)N[C@@H](CCC(=O)O)CC(=O)O)Cc1ccccc1)NC(=O)[C@@H]1CCCC[C@H]1N	inactive		> 46	inactive			inactive	inactive			
NCCC[C@@H](CC(=O)N[C@@H]1CCNC[C@H]1C(=O)N[C@H](CC(=O)N[C@@H](CCC(=O)O)CC(=O)O)Cc1ccccc1)NC(=O)C[C@H](Cc1ccccc1)NC(=O)[C@@H]1CNCC[C@H]1N	31.6 µM (active)		> 46	inactive	inactive	inactive	inactive	inactive			
NCCC[C@@H](CC(=O)N[C@@H]1CCNC[C@H]1C(=O)N[C@H](CC(=O)N[C@@H](CCC(=O)O)CC(=O)O)Cc1c[nH]c2ccccc12)NC(=O)C[C@H](Cc1c[nH]c2ccccc12)NC(=O)[C@@H]1CCCC[C@H]1N	inactive		> 46	inactive	inactive	inactive	inactive				
CC(C)[C@@H](CC(=O)N[C@@H]1CCCC[C@H]1C(=O)N[C@H](CC(=O)N[C@@H](CCC(=O)O)CC(=O)O)Cc1ccccc1)NC(=O)C[C@H](Cc1c[nH]c2ccccc12)NC(=O)[C@@H]1CCCC[C@H]1N	inactive		> 46	inactive	inactive	inactive	inactive	inactive			
CC(C)[C@@H](CC(=O)N[C@@H]1CCNC[C@H]1C(=O)N[C@H](CC(=O)N[C@@H](CCC(=O)O)CC(=O)O)Cc1c[nH]c2ccccc12)NC(=O)C[C@H](Cc1c[nH]c2ccccc12)NC(=O)[C@@H]1CCCC[C@H]1N	inactive		> 46	inactive	inactive	inactive	inactive	inactive			
COc1cc(-c2cc(=O)c3ccccc3o2)ccc1O	0.0794 µM (active)	> 46			6.31 µM (active)	6.31 µM (active)	inactive			inactive	inactive
CC(=O)c1c(O)c(C)c(O)c2c1OC1=CC(=O)[C@H](C(C)=O)C(=O)[C@]12C	3.16 µM (active)	> 46				inactive		inactive			
NCCC[C@@H](CC(=O)N[C@@H]1CCCC[C@H]1C(=O)N[C@H](CC(=O)N[C@@H](CCC(=O)O)CC(=O)O)Cc1c[nH]c2ccccc12)NC(=O)C[C@H](Cc1ccccc1)NC(=O)[C@@H]1CNCC[C@H]1N	15.8 µM (active)		> 46	inactive	inactive	inactive	inactive	inactive			
